Source: PubChem BioAssay
In the library only some 8% were active in any assay of this set; here they are far more common.
KB-3-1 cytotox – KB-3-1 parental cell cytotoxicity | Potency, µM (highest dose often 46.1 µM), most hits filed as cytotoxic | hit rate 1.4% among 400,000 | KB-3-1 viability, CellTiter-Glo ATP luminescence, 72 h | AID 1347075; note: % is set by controls: 0 for no effect and ±100 for the full control effect; nearly all actives have a fitted effect of over 60% in size
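Screening of KB-3-1 cells (DMEM, 10% FBS, phenol-red free) ran from lowest to highest compound concentration; after 72 h at 37 °C viability was read luminescently and curves fitted.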
HT1080 IDH1KD tx – HT-1080 IDH1 knockdown cell toxicity (counter line); AID 686971; hit rate 2% among 360,000; HT-1080 IDH1 knockdown viability, ATP luminescence, 48 h; Potency, µM (highest dose often 46.1 µM), for inactives: at the highest dose activity, negative = toxicity, most hits filed as cytotoxic;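 note: 0% = DMSO wells and -100% = cell-free medium wells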
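HT-1080-IDH1KD cells (IDH1 knocked down), 750/well in RPMI with 5% FBS, treated with compound 48 h at 37 degrees C. Viability by CellTiter-Glo luminescence, normalised to DMSO and no-cell wells; concentration-response curves classed.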
SW480 rerep – induces DNA re-replication in SW480 colon adenocarcinoma cells; SW480 DNA re-replication, Hoechst DNA content imaging, 48 h; AID 624297; Potency, µM (top dose mostly 46.1 µM), for the others: at the top dose re-replication activation, actives largely listed as activators; hit rate 1.8% among 340,000; note: % of control where 0% means no effect; nearly all actives have a fitted effect of over 55% in size
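250 cells/well; 23 nL cpd via pin tool; 48 hr, 37 C, 5% CO2; Hoechst 40 min; imager read of total nuclear intensity, ex 405/em 500-530 nm.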
KB-V1 cytotox – KB-V1 MDR subline cytotoxicity; KB-V1 MDR cells viability, CellTiter-Glo, 72 h; Potency, µM (highest dose often 46.1 µM), actives largely listed as cytotoxic; hit rate 3.4% among 400,000; AID 1347076; note: % is set by controls: 0 for no effect and ±100 for the full control effect; nearly all actives have a fitted effect of over 60% in size
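Potencies derive from concentration-effect curves fitted to normalized luminescence (CellTiter-Glo) of KB-V1 cells treated for 72 h at 37 degrees C in phenol-red-free DMEM containing 10% FBS.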
HT1080NT lethal – kills 2HG-producing HT-1080-NT fibrosarcoma cells; HT-1080-NT fibrosarcoma viability, CellTiter-Glo ATP luminescence, 48 h; Potency, µM (top dose mostly 46.1 µM), for the others: at the highest dose activity, negative = less viability, hits mostly cytotoxic; hit rate 1.6% among 360,000; AID 686970;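 note: NT is the 2HG producing partner of a matched IDH1 knockdown line; 0% = DMSO-treated cells and -100% = media-only wells without cells; nearly all actives have a fitted effect of over 55% in size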
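Read-out is CellTiter-Glo luminescence after 10 minutes at room temperature, following 48 hours' compound treatment of HT-1080-NT cells (750 cells/well, RPMI, 5% FBS, 37 degrees C).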
MCF10A rerep – induces DNA re-replication in MCF 10a normal breast cells. MCF 10A DNA re-replication, Hoechst nuclear intensity, 48 h. hit rate 2.9% among 350,000. Potency, µM (series often up to 46.1 µM), without a hit: at the top dose activity, positive = re-replication, usual class: activators; note: % of control where 0% means no effect; nearly all actives have a fitted effect of over 50% in size
* hit, by the source's call; [ ] = another dose, or the depositor's remark. Calls come from the whole dose curve; as a rule, active = well fitted curve in the direction sought with a large enough effect; inconclusive = small, poorly fitted or top-dose-only effect, or another doubt; inactive = no such curve, though single readings can be large; an effect the other way counts as inactive or inconclusive. Potency is the fitted concentration of half-maximal effect.

Results for Cc1c(N=C2N=C(NC(=O)Nc3ccc(Cl)cc3)c3ccccc32)c(=O)n(-c2ccccc2)n1C ?
KB-3-1 cytotox: inactive; HT1080 IDH1KD tx: -19.6%; SW480 rerep: 7.0%; KB-V1 cytotox: inactive; HT1080NT lethal: -0.5%; MCF10A rerep: 16.4µM*

How did O=C(COc1cccc2cccnc12)N/N=C/c1ccccc1O do in these assays?
KB-3-1 cytotox: inconclusive; HT1080 IDH1KD tx: -28.7%; SW480 rerep: -22.0%; KB-V1 cytotox: 11.6µM*; HT1080NT lethal: -15.3%; MCF10A rerep: -16.9%

What do the screens show for `COc1cc(CNCc2c[nH]c3ccccc23)cc(OC)c1`?
KB-3-1 cytotox: inactive; HT1080 IDH1KD tx: -21.1%; SW480 rerep: 6.3%; KB-V1 cytotox: 7.31µM*; HT1080NT lethal: inconclusive; MCF10A rerep: inconclusive

What do the screens show for `CCOC(=O)/C=C1\CN(Cc2ccc(OC)cc2)S(=O)(=O)c2ccc(C(F)(F)F)cc21`?
KB-3-1 cytotox: inactive; KB-V1 cytotox: inconclusive

How did Cc1cccc(OCCNC(=O)c2cncc(Br)c2)c1 do in these assays?
KB-3-1 cytotox: inactive; HT1080 IDH1KD tx: -0.6%; SW480 rerep: 0.92µM*; KB-V1 cytotox: inactive; HT1080NT lethal: 2.0%; MCF10A rerep: -3.0%

How did CC(C)[C@H](NC(=O)c1ccccc1)C(=O)NC1CCCCCCC1 do in these assays?
KB-3-1 cytotox: inactive; HT1080 IDH1KD tx: 0.7%; SW480 rerep: -13.3%; KB-V1 cytotox: inconclusive; HT1080NT lethal: -7.4%; MCF10A rerep: -5.5%

Results for COc1ccc(C2c3c(n(C)c4ccccc34)C(=O)N2CC(=O)Nc2ccc(C)cc2Cl)cc1 (stereo not given) ?
KB-3-1 cytotox: inactive; KB-V1 cytotox: inactive

What do the screens show for `CC1(C)Cc2c(c(-c3ccccc3Cl)[nH]c(=O)c2C#N)CO1`?
KB-3-1 cytotox: inactive; HT1080 IDH1KD tx: -0.3%; SW480 rerep: 0.8%; KB-V1 cytotox: inactive; HT1080NT lethal: -2.6%; MCF10A rerep: -1.6%

Results for Cc1ccc(-n2c(C)cc(C(=O)COc3cccnc3[N+](=O)[O-])c2C)cc1 ?
KB-3-1 cytotox: inactive; HT1080 IDH1KD tx: -0.5%; SW480 rerep: inconclusive; KB-V1 cytotox: inactive; HT1080NT lethal: -16.7%; MCF10A rerep: 20.6µM*

What do the screens show for `COc1ccc2c(c1)CCC2=O`?
KB-3-1 cytotox: inactive; KB-V1 cytotox: inactive

What do the screens show for `COc1cc(Br)c(CC(=O)NO)cc1OC`?
HT1080 IDH1KD tx: 8.7%; HT1080NT lethal: 0.9%

How did Cc1nn(CCC(=O)NNC(=S)Nc2ccc(F)cc2)c(C)c1Br do in these assays?
KB-3-1 cytotox: inactive; HT1080 IDH1KD tx: -1.0%; SW480 rerep: 8.0%; KB-V1 cytotox: inactive; HT1080NT lethal: 0.1%; MCF10A rerep: 5.9%

What do the screens show for `COc1ccc(CNC(=O)c2cc(-c3ccncc3)nc3c(C)cc(C)cc23)cc1OC`?
KB-3-1 cytotox: inactive; HT1080 IDH1KD tx: -9.9%; SW480 rerep: -1.7%; KB-V1 cytotox: 23.1µM*; HT1080NT lethal: -17.9%; MCF10A rerep: inconclusive

What do the screens show for `COc1cc2nc(SCc3ccc(C)cc3)n3nc(CCn4nc(C)cc4C)nc3c2cc1OC`?
KB-3-1 cytotox: inactive; KB-V1 cytotox: inactive

What do the screens show for `CCCCCCCCCCCCN1[C@@H](CC(=O)O)c2cc(C(F)(F)F)ccc2S1(=O)=O`?
KB-3-1 cytotox: inactive; HT1080 IDH1KD tx: -11.2%; SW480 rerep: 22.9%; KB-V1 cytotox: inactive; HT1080NT lethal: -7.9%; MCF10A rerep: 16.4µM*

How did Cc1ccc(-c2nc(NCCCN(C)C)c3ccccc3n2)cc1 do in these assays?
KB-3-1 cytotox: inactive; HT1080 IDH1KD tx: inconclusive; KB-V1 cytotox: inactive; HT1080NT lethal: inconclusive

How did COc1cccc(-c2cc(NC=O)c3ncc(-c4cccc(C(=O)NCCN(C)C)c4)n3c2)c1 do in these assays?
KB-3-1 cytotox: inactive; HT1080 IDH1KD tx: 20.6µM*; KB-V1 cytotox: inactive; HT1080NT lethal: 23.1µM*

How did Cc1ccc(NC(=O)COc2ccc(/C=C3/SC(=Nc4ccccc4)N(Cc4cccnc4)C3=O)cc2)cc1 do in these assays?
KB-3-1 cytotox: inconclusive; HT1080 IDH1KD tx: 7.4%; SW480 rerep: inconclusive; KB-V1 cytotox: 16.4µM*; HT1080NT lethal: 6.6%; MCF10A rerep: inconclusive

How did O=C(Nc1cccc(Cl)c1)OCCOc1ccccc1 do in these assays?
KB-3-1 cytotox: inactive; HT1080 IDH1KD tx: 0.1%; SW480 rerep: -5.7%; KB-V1 cytotox: inactive; HT1080NT lethal: 6.9%; MCF10A rerep: 5.6%

How did CCn1c(=O)c2cc(C(=O)NCCCN(C)Cc3ccccc3)sc2c2ccccc21 do in these assays?
KB-3-1 cytotox: inconclusive; KB-V1 cytotox: inactive

What do the screens show for `CCOC(=O)C1(CCC(C)C)CC(CSc2nc3ccccc3[nH]2)OC1=O` (stereo not given)?
KB-3-1 cytotox: inactive; HT1080 IDH1KD tx: 1.9%; SW480 rerep: 14.1%; KB-V1 cytotox: inconclusive; HT1080NT lethal: -1.8%; MCF10A rerep: 6.51µM*

How did O=C(Nc1ccc(F)cc1)c1ccc(S(=O)(=O)NCC2CCCO2)cc1 (stereo not given) do in these assays?
KB-3-1 cytotox: inconclusive; HT1080 IDH1KD tx: 2.9%[9.24 µM]; SW480 rerep: -9.5%; KB-V1 cytotox: 13µM*; HT1080NT lethal: inconclusive; MCF10A rerep: -1.8%

What do the screens show for `S=c1nc(-c2sccc2OCc2ccc(Cl)cc2Cl)[nH][nH]1`?
KB-3-1 cytotox: inactive; HT1080 IDH1KD tx: 10.5%; SW480 rerep: -0.4%; KB-V1 cytotox: inconclusive; HT1080NT lethal: -8.8%; MCF10A rerep: 6.8%

What do the screens show for `CC(C)CN1C(=O)C(=O)N(CC(=O)c2ccc[nH]2)C1=O`?
KB-3-1 cytotox: inconclusive; HT1080 IDH1KD tx: 2.1%; SW480 rerep: 0.8%; KB-V1 cytotox: inactive; HT1080NT lethal: -0.3%; MCF10A rerep: -4.6%

How did NCCCCCCNS(=O)(=O)c1ccc2c(Cl)cccc2c1 do in these assays?
KB-3-1 cytotox: inconclusive; KB-V1 cytotox: inactive
